In the supplement of paper PMC6288085:
Counter-ions that a name gives are not always drawn. ± gives the uncertainty stated by the source.

Each compound was assayed on Caenorhabditis elegans N2 (assay: food intake (mean delta OD600 / animal over 72 h) with 50 uM loxapine co-treatment (OD600 units per animal); higher = more food eaten (less suppression of loxapine-induced hyperphagia)). Conditions: first compound 33 µM, loxapine concentration 50 µM.
Protocol: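 C. elegans N2 adults (FUDR-sterilised, day 1) in 96-well plates fed gamma-irradiated bacteria. Each library drug (MedChemExpress FDA-approved library) at 33 uM was combined with loxapine at 50 uM. Food intake was measured as bacterial clearance: the change in OD600 from day 1 to 72 h, normalised per animal (mean over 14-21 wells of about 10-12 worms). Drugs flagged for bacterial lysis or sickness were excluded by the authors.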

SMILES	food intake
COc1cc(OC)c(C(=O)CCCN2CCCC2)c(OC)c1 [buflomedil (hydrochloride)] + CN1CCN(C2=Nc3ccccc3Oc3ccc(Cl)cc32)CC1 [loxapine]	0.0222 ± 0.0028
N=C(N)NC(=N)NCCc1ccccc1 [Phenformin (hydrochloride)] + CN1CCN(C2=Nc3ccccc3Oc3ccc(Cl)cc32)CC1 [loxapine]	0.0236 ± 0.0019
O=C([O-])c1ccccc1O.[Na+] [sodium salicylate] + CN1CCN(C2=Nc3ccccc3Oc3ccc(Cl)cc32)CC1 [loxapine]	0.0224 ± 0.0057
CN(C)c1cc(NC(=O)CNC(C)(C)C)c(O)c2c1C[C@H]1C[C@H]3[C@H](N(C)C)C(O)=C(C(N)=O)C(=O)[C@@]3(O)C(O)=C1C2=O [tigecycline] + CN1CCN(C2=Nc3ccccc3Oc3ccc(Cl)cc32)CC1 [loxapine]	0.0234 ± 0.0019
CN(CCOc1ccc(CC2SC(=O)NC2=O)cc1)c1ccccn1 (stereo not given) [rosiglitazone] + CN1CCN(C2=Nc3ccccc3Oc3ccc(Cl)cc32)CC1 [loxapine]	0.0226 ± 0.0041
CCOc1ccc(NC(C)=O)cc1 [phenacetin] + CN1CCN(C2=Nc3ccccc3Oc3ccc(Cl)cc32)CC1 [loxapine]	0.0226 ± 0.0036
CC=CC(=O)N(CC)c1ccccc1C [crotamiton] + CN1CCN(C2=Nc3ccccc3Oc3ccc(Cl)cc32)CC1 [loxapine]	0.0223 ± 0.002
CN1C2=CC(=O)/C(=N\NC(N)=O)C=C2CC1S(=O)(=O)O (stereo not given) [carbazochrome (sodium sulfonate)] + CN1CCN(C2=Nc3ccccc3Oc3ccc(Cl)cc32)CC1 [loxapine]	0.0296 ± 0.0057
C[C@]12CC[C@@H]3c4ccc(O)cc4CC[C@H]3[C@@H]1CC[C@@H]2OC(=O)CCC1CCCC1 [estradiol (cypionate)] + CN1CCN(C2=Nc3ccccc3Oc3ccc(Cl)cc32)CC1 [loxapine]	0.0224 ± 0.0087
CN(C)CCOC(c1ccccc1)c1ccccc1.Cn1c(=O)c2[nH]c(Cl)nc2n(C)c1=O [dimenhydrinate] + CN1CCN(C2=Nc3ccccc3Oc3ccc(Cl)cc32)CC1 [loxapine]	0.0239 ± 0.0029
Cc1ncc([N+](=O)[O-])n1CC(C)O (stereo not given) [secnidazole] + CN1CCN(C2=Nc3ccccc3Oc3ccc(Cl)cc32)CC1 [loxapine]	0.0205 ± 0.0035
CC(=O)NCCCS(=O)(=O)O [Acamprosate (calcium)] + CN1CCN(C2=Nc3ccccc3Oc3ccc(Cl)cc32)CC1 [loxapine]	0.023 ± 0.0036
CC(C)(C)C(=O)C(Oc1ccc(Cl)cc1)n1ccnc1 (stereo not given) [climbazole] + CN1CCN(C2=Nc3ccccc3Oc3ccc(Cl)cc32)CC1 [loxapine]	0.0235 ± 0.012
COc1c(N2C[C@@H]3CCCN[C@@H]3C2)c(F)cc2c(=O)c(C(=O)O)cn(C3CC3)c12 [moxifloxacin (hydrochloride)] + CN1CCN(C2=Nc3ccccc3Oc3ccc(Cl)cc32)CC1 [loxapine]	0.0216 ± 0.0034
COc1ccc(C(=O)NCc2ccc(OCCN(C)C)cc2)cc1OC [itopride (hydrochloride)] + CN1CCN(C2=Nc3ccccc3Oc3ccc(Cl)cc32)CC1 [loxapine]	0.0294 ± 0.033
O=C(Nc1c(Cl)cncc1Cl)c1ccc(OC(F)F)c(OCC2CC2)c1 [roflumilast] + CN1CCN(C2=Nc3ccccc3Oc3ccc(Cl)cc32)CC1 [loxapine]	0.0214 ± 0.0055
C[N+](C)(C)CCCCCC[N+](C)(C)C [hexamethonium (bromide)] + CN1CCN(C2=Nc3ccccc3Oc3ccc(Cl)cc32)CC1 [loxapine]	0.0215 ± 0.0099
OCCN1C[C@H](O)[C@@H](O)[C@H](O)[C@H]1CO [miglitol] + CN1CCN(C2=Nc3ccccc3Oc3ccc(Cl)cc32)CC1 [loxapine]	0.0214 ± 0.005
Cc1cccc(C)c1OCC(=O)N[C@@H](Cc1ccccc1)[C@@H](O)C[C@H](Cc1ccccc1)NC(=O)[C@H](C(C)C)N1CCCNC1=O [lopinavir] + CN1CCN(C2=Nc3ccccc3Oc3ccc(Cl)cc32)CC1 [loxapine]	0.0209 ± 0.0084
CN1C(C(=O)Nc2ccccn2)=C(O)c2ccccc2S1(=O)=O [piroxicam] + CN1CCN(C2=Nc3ccccc3Oc3ccc(Cl)cc32)CC1 [loxapine]	0.0225 ± 0.0032

SMILES	food intake
CCCS(=O)(=O)Nc1ccc(F)c(C(=O)c2c[nH]c3ncc(-c4ccc(Cl)cc4)cc23)c1F [vemurafenib] + CN1CCN(C2=Nc3ccccc3Oc3ccc(Cl)cc32)CC1 [loxapine]	0.012 ± 0.0047
CO/N=C(\C(=O)N[C@@H]1C(=O)N2C(C(=O)O)=C(CSc3nc(=O)c(O)nn3C)CS[C@H]12)c1csc(N)n1 [ceftriaxone (sodium salt)] + CN1CCN(C2=Nc3ccccc3Oc3ccc(Cl)cc32)CC1 [loxapine]	0.0251 ± 0.0082
CC(=O)OCC(=O)[C@@]1(O)CC[C@H]2[C@@H]3CCC4=CC(=O)CC[C@]4(C)[C@H]3C(=O)C[C@@]21C [cortisone (acetate)] + CN1CCN(C2=Nc3ccccc3Oc3ccc(Cl)cc32)CC1 [loxapine]	0.0231 ± 0.0059
O=C(O)CCNC(=O)c1ccccc1 [betamipron] + CN1CCN(C2=Nc3ccccc3Oc3ccc(Cl)cc32)CC1 [loxapine]	0.0228 ± 0.0023
CC(C)Cc1ccc(C(C)C(=O)O)cc1 (stereo not given) [ibuprofen] + CN1CCN(C2=Nc3ccccc3Oc3ccc(Cl)cc32)CC1 [loxapine]	0.0222 ± 0.0021
CC[C@@H]([C@H](C)O)n1ncn(-c2ccc(N3CCN(c4ccc(OC[C@@H]5CO[C@@](Cn6cncn6)(c6ccc(F)cc6F)C5)cc4)CC3)cc2)c1=O [Posaconazole] + CN1CCN(C2=Nc3ccccc3Oc3ccc(Cl)cc32)CC1 [loxapine]	0.023 ± 0.0056
O=NN(CCCl)C(=O)NC1CCCCC1 [Lomustine] + CN1CCN(C2=Nc3ccccc3Oc3ccc(Cl)cc32)CC1 [loxapine]	0.0248 ± 0.0039
COC(=O)Nc1nc2cc([S+]([O-])c3ccccc3)ccc2[nH]1 (stereo not given) [oxfendazole] + CN1CCN(C2=Nc3ccccc3Oc3ccc(Cl)cc32)CC1 [loxapine]	0.0214 ± 0.0037
CC(C)(C)C(=O)OCOC(=O)[C@@H]1N2C(=O)[C@@H](/N=C/N3CCCCCC3)[C@H]2SC1(C)C [pivmecillinam (hydrochloride)] + CN1CCN(C2=Nc3ccccc3Oc3ccc(Cl)cc32)CC1 [loxapine]	0.0244 ± 0.0027
COc1ccc(CCN(C)CCCN2CCc3cc(OC)c(OC)cc3CC2=O)cc1OC [zatebradine] + CN1CCN(C2=Nc3ccccc3Oc3ccc(Cl)cc32)CC1 [loxapine]	0.0232 ± 0.0027
Cc1[nH]c(=O)c(C#N)cc1-c1ccncc1 [milrinone] + CN1CCN(C2=Nc3ccccc3Oc3ccc(Cl)cc32)CC1 [loxapine]	0.0238 ± 0.0035
CC[C@@H](CO)NCCN[C@@H](CC)CO [ethambutol (dihydrochloride)] + CN1CCN(C2=Nc3ccccc3Oc3ccc(Cl)cc32)CC1 [loxapine]	0.024 ± 0.0019
CN1CCC[C@H]1c1cccnc1 [L-nicotine] + CN1CCN(C2=Nc3ccccc3Oc3ccc(Cl)cc32)CC1 [loxapine]	0.0212 ± 0.0058
CC(=O)NC(Cc1ccccc1)C(=O)O (racemic) [N-acetyl DL-phenylalanine] + CN1CCN(C2=Nc3ccccc3Oc3ccc(Cl)cc32)CC1 [loxapine]	0.0223 ± 0.0049
C#C[C@]1(O)CC[C@H]2[C@@H]3CCc4cc(OC)ccc4[C@H]3CC[C@@]21C [mestranol] + CN1CCN(C2=Nc3ccccc3Oc3ccc(Cl)cc32)CC1 [loxapine]	0.0204 ± 0.0018
CC(CCc1ccccc1)NCC(O)c1ccc(O)c(C(N)=O)c1 (stereo not given) [labetalol (hydrochloride)] + CN1CCN(C2=Nc3ccccc3Oc3ccc(Cl)cc32)CC1 [loxapine]	0.0213 ± 0.0075
CCc1c2c(nc3ccc(OC(=O)N4CCC(N5CCCCC5)CC4)cc13)-c1cc3c(c(=O)n1C2)COC(=O)[C@]3(O)CC [Irinotecan] + CN1CCN(C2=Nc3ccccc3Oc3ccc(Cl)cc32)CC1 [loxapine]	0.022 ± 0.003
O=c1[nH]c(=O)n([C@H]2C[C@H](O)[C@@H](CO)O2)cc1I [idoxuridine] + CN1CCN(C2=Nc3ccccc3Oc3ccc(Cl)cc32)CC1 [loxapine]	0.0176 ± 0.0026
CN(C)[C@@H]1C(O)=C(C(N)=O)C(=O)[C@@]2(O)C(O)=C3C(=O)c4c(O)ccc(Cl)c4[C@@H](O)[C@H]3C[C@@H]12 [demeclocycline (hydrochloride)] + CN1CCN(C2=Nc3ccccc3Oc3ccc(Cl)cc32)CC1 [loxapine]	0.0207 ± 0.0035
c1ccc(C2CN3CCSC3=N2)cc1 (stereo not given) [tetramisole (hydrochloride)] + CN1CCN(C2=Nc3ccccc3Oc3ccc(Cl)cc32)CC1 [loxapine]	0.0209 ± 0.0029
